The supplement of paper PMC11732987, “Enantioselective OTUD7B fragment discovery through chemoproteomics screening and high-throughput optimisation” (Communications Chemistry, 2025)

Columns and labels:
Assay in all cases: log2 ratio of Biotin-Ahx-Ub-VS probe labelling (fragment/DMSO); higher = less target engagement (more negative = stronger competition), active = hit call of the paper (q ≤ 0.05, log2 ratio ≤ -1)
Settings in all cases: compound concentration: 200 uM; treatment time: 3 h
[1] = biological target: T1, USP19 (UniProt O94966)
T1 sequence (whole entry): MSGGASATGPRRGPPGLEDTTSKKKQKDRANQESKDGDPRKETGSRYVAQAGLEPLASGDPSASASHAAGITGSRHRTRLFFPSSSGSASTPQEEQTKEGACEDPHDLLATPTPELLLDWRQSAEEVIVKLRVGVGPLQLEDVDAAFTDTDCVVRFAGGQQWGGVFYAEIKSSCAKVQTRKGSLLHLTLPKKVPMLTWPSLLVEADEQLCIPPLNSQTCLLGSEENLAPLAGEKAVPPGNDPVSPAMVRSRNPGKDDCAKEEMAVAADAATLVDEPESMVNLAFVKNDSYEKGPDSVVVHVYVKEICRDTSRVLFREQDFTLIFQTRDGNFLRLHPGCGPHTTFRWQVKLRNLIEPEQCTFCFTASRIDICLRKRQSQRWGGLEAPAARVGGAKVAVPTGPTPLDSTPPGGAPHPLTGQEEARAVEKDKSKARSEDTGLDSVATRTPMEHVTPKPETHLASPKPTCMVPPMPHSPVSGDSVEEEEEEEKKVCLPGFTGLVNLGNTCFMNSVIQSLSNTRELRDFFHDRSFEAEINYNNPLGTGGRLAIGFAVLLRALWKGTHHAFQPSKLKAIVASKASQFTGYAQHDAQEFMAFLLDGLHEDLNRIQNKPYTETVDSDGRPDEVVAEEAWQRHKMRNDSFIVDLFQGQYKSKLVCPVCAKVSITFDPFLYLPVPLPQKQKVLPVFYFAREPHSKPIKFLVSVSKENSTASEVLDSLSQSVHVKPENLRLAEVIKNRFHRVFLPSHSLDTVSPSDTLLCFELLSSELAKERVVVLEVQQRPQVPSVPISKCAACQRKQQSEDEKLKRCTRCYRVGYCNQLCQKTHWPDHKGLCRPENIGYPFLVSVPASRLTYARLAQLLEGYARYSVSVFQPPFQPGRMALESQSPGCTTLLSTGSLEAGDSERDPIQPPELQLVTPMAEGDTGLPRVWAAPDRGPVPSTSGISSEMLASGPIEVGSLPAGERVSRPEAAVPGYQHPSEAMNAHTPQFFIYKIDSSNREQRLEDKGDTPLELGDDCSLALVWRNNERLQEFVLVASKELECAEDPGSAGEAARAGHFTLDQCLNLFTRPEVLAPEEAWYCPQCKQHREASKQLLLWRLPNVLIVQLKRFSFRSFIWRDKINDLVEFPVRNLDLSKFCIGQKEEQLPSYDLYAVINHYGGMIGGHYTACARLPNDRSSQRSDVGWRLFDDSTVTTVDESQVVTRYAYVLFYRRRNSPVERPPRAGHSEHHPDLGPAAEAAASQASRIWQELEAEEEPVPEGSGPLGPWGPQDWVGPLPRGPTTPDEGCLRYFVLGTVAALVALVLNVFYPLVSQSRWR
Procedure, shortened: (§1)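 Each value is an average log2 ratio of fragment to vehicle, tested by unpaired t-test. The underlying Spectronaut label-free quantities were global-median-normalised, and only proteins with ≥2 unique peptides were included. Triplicate HEK293T lysate samples (495 µg) were exposed to fragment at 200 µM or vehicle for 3 h, then to Biotin-Ahx-Ub-VS at 0.5 µM final for 1 h, before NeutrAvidin enrichment of labelled DUBs, LysC and trypsin digestion, and diaPASEF LC-MS/MS.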

[2] = biological target: T2, USP22 (UniProt Q9UPT9)
T2 sequence (whole entry): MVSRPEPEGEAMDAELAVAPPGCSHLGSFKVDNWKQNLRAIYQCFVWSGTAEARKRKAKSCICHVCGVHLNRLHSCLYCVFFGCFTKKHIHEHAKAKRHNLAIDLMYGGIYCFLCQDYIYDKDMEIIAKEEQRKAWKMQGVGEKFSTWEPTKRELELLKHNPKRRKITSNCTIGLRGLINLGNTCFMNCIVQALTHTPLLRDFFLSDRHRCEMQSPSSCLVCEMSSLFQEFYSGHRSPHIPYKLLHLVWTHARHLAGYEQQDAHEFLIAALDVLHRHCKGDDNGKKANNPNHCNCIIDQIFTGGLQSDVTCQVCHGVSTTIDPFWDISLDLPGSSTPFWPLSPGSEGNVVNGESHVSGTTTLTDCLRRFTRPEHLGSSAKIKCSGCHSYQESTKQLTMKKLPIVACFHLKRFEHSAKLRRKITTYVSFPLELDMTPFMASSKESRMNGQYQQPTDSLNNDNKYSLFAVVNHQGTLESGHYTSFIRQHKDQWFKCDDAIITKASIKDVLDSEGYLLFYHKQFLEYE
Procedure, shortened: as §1

[3] = biological target: USP24 (UniProt Q9UPU5)
USP24, sequence (Q9UPU5 whole entry): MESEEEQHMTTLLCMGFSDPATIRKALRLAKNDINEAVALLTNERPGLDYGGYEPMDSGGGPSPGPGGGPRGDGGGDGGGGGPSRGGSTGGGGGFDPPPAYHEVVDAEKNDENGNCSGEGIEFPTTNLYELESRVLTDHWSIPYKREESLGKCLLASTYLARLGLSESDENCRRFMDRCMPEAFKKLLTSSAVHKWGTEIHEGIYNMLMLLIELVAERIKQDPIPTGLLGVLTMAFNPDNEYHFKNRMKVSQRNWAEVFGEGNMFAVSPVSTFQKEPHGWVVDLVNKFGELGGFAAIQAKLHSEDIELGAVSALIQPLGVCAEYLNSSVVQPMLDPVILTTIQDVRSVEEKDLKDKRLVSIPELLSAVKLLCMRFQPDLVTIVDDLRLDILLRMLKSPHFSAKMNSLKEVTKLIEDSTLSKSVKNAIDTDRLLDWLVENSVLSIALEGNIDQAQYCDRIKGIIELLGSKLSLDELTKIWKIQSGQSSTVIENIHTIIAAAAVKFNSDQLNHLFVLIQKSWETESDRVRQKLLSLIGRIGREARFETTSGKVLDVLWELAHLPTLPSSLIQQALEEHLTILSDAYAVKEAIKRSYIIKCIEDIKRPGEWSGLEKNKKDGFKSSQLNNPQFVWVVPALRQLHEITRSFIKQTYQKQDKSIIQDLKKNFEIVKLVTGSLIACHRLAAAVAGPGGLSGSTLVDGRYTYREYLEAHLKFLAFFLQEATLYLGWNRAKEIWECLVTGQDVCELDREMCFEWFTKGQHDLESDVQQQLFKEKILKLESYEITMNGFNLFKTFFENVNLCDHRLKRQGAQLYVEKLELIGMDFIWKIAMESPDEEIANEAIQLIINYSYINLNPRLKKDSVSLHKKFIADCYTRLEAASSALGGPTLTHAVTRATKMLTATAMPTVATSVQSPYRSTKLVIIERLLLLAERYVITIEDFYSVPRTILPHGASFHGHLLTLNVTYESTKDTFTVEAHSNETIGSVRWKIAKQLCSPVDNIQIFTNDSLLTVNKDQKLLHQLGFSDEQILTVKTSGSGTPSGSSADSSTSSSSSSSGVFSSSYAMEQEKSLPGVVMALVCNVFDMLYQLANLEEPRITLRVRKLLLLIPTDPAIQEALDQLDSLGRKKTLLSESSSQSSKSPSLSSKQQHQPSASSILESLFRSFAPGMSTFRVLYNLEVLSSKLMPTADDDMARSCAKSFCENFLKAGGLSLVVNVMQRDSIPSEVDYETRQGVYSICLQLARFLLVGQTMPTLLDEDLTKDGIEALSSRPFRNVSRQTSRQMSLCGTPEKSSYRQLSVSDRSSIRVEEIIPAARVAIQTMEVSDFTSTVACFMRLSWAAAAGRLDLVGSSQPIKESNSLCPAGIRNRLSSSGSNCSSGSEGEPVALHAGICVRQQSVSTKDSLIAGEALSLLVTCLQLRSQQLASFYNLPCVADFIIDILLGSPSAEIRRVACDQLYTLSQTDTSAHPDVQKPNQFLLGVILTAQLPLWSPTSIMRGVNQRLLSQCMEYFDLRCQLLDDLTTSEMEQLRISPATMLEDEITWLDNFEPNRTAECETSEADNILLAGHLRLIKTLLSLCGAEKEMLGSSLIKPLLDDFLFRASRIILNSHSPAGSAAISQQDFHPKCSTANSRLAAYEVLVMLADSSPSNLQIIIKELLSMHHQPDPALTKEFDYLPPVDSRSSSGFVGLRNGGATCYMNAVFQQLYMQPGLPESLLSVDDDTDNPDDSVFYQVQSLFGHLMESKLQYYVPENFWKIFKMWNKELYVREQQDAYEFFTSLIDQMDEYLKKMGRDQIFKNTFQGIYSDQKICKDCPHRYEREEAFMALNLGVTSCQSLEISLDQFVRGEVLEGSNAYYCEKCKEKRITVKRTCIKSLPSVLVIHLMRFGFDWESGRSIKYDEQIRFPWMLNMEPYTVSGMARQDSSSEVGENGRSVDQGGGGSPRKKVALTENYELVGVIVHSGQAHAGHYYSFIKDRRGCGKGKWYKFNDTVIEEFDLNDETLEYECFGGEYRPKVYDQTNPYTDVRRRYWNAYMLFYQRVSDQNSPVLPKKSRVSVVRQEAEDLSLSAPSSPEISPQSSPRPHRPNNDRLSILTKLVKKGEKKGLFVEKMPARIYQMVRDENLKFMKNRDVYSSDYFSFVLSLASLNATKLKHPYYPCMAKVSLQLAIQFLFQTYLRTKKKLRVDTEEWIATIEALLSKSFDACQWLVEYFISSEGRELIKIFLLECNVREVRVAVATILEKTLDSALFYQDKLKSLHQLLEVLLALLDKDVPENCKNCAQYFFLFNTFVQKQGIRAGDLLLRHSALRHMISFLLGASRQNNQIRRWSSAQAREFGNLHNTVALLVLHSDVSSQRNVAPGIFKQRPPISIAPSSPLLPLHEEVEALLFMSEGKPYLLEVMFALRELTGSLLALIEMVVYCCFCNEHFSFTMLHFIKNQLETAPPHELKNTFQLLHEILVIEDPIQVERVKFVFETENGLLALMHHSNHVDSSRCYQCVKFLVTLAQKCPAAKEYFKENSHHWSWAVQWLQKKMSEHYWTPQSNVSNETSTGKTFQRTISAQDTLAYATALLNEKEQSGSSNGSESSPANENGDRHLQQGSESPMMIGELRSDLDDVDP
Procedure, shortened: as §1

[4] = biological target: T3, USP25 (UniProt Q9UHP3)
T3 sequence (whole entry): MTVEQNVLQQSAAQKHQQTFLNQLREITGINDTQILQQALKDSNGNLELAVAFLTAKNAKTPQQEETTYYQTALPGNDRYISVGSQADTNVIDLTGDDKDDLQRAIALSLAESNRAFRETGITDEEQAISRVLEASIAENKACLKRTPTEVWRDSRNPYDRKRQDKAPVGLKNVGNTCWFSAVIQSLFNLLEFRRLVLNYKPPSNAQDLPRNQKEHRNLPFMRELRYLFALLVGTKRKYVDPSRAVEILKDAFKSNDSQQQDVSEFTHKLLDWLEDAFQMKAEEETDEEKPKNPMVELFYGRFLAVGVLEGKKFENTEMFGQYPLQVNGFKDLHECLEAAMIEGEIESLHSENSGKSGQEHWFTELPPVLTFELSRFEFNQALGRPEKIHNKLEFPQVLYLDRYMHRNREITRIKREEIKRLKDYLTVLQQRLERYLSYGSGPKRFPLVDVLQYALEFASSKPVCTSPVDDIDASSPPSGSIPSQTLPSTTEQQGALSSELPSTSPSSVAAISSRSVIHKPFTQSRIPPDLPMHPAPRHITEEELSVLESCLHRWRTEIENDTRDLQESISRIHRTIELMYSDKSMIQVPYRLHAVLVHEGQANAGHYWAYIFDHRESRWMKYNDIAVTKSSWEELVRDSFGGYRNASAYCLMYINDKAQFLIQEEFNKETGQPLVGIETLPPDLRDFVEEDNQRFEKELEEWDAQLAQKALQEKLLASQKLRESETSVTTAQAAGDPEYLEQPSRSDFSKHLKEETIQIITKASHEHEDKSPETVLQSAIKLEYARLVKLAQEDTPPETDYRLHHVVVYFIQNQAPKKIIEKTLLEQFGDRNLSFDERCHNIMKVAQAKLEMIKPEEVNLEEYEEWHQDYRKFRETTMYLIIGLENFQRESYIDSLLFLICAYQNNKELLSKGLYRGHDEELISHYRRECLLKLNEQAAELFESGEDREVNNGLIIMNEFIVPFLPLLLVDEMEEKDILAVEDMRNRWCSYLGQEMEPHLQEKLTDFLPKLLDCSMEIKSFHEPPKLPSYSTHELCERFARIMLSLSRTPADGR
Procedure, shortened: as §1

[5] = biological target: T4, USP28 (UniProt Q96RU2)
T4 sequence (whole entry): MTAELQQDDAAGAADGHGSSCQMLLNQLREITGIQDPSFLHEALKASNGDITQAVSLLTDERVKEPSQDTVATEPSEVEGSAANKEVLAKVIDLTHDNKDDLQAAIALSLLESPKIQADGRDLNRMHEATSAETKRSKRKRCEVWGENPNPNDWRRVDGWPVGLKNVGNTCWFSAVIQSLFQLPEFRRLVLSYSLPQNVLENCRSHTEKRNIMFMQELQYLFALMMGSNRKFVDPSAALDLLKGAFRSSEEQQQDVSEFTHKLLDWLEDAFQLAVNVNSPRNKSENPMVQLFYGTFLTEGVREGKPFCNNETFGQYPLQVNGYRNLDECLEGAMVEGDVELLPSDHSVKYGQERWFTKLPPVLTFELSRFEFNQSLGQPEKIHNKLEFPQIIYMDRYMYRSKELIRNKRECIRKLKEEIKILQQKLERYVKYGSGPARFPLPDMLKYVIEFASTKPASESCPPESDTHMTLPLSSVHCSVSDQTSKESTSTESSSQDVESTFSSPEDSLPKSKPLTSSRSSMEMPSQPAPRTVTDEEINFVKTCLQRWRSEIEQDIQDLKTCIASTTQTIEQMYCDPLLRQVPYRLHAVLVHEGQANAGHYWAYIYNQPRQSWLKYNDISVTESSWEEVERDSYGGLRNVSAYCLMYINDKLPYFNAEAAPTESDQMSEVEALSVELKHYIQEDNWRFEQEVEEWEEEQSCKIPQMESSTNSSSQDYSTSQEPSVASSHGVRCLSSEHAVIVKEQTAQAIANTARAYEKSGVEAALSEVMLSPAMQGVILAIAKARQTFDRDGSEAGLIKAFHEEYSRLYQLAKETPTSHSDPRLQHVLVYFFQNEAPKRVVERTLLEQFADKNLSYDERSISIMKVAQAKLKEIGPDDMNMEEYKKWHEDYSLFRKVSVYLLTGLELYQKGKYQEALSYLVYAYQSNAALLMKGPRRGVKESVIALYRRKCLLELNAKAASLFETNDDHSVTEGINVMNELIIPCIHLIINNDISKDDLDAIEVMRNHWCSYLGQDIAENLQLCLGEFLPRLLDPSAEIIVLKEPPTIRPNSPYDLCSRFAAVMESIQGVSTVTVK
Procedure, shortened: as §1

Measured: log2 ratio of Biotin-Ahx-Ub-VS probe labelling

O=C(CCl)NC1CCCCNC1=O (stereo not given)
inactive: [1] -0.125 | [2] -0.0454 | [3] -0.299 | [4] -0.212 | [5] -0.482
